Results: paper PMC10338684

biological target: Helicase protein MOM1 (UniProt Q9M658); test: mass-spectrometry hit list; affinity purification or IP with mass spectrometry
Sequence of UniProt Q9M658 (Q9M658 whole entry): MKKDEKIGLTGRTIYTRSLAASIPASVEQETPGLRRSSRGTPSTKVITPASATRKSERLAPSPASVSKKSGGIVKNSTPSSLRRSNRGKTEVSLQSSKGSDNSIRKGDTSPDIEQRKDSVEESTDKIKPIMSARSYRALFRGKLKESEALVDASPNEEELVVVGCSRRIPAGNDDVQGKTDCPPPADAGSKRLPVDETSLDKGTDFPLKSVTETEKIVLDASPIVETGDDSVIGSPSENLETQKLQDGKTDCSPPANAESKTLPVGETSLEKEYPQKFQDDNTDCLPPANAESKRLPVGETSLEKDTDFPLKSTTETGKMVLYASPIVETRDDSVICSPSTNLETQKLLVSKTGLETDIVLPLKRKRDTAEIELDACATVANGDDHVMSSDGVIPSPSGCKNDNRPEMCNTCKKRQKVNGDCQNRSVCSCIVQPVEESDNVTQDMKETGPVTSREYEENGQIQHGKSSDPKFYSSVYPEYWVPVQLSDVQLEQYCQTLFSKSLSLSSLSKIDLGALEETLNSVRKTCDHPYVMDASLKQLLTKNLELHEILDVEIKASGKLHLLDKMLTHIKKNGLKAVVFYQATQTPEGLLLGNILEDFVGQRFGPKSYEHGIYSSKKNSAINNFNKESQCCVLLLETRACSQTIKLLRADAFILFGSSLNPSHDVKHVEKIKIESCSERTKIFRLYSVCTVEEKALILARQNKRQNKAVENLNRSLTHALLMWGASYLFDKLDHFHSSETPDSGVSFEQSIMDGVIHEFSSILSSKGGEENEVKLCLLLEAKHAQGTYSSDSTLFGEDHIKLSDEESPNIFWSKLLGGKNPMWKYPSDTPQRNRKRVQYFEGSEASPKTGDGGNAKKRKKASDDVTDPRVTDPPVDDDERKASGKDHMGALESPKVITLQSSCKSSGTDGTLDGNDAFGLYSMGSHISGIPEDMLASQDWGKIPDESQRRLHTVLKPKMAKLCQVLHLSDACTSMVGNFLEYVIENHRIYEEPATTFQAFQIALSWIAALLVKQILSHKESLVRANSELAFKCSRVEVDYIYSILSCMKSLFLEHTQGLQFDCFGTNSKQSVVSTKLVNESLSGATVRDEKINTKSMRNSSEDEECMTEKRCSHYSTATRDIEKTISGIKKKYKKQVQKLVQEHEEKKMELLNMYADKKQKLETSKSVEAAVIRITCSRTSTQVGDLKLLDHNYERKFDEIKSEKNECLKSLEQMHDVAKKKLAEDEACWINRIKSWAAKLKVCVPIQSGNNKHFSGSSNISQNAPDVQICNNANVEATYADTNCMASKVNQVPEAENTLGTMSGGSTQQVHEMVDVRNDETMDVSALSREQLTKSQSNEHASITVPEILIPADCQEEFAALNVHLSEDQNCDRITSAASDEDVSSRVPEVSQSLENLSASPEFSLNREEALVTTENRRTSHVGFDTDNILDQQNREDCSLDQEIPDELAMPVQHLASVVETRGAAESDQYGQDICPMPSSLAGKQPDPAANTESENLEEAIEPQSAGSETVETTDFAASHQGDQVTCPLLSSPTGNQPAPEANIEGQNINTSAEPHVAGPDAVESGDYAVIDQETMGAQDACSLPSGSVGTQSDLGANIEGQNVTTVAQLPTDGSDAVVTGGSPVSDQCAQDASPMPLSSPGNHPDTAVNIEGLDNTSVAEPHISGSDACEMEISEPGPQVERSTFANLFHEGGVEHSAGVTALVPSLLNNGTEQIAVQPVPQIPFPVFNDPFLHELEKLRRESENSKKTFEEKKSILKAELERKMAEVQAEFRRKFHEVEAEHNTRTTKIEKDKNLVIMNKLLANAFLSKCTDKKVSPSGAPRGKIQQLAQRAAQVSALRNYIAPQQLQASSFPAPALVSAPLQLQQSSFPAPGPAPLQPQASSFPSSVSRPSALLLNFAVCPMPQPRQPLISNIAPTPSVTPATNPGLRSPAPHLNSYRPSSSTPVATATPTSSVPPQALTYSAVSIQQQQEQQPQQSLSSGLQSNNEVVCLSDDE

Listed as a hit, yes:
Chromatin remodeling ATPase BRAHMA, Q6EVK6
ASI1-immunoprecipitated protein 3, Q8RXT5
DNA-directed RNA polymerase V subunit 1, Q5D869
DNA-directed RNA polymerases IV and V subunit 2, Q9LK40
E4 SUMO-protein ligase PIAL1, A0A0A7EPL0
Protein DEFECTIVE IN MERISTEM SILENCING 3, Q94A79
Probable inactive lysine-specific demethylase JMJ19, Q8L7T6
Protein MICRORCHIDIA 6, Q56Y74
Structural maintenance of chromosomes flexible hinge domain-containing protein GMI1, F4KFS5
Chromatin structure-remodeling complex protein SYD, F4IHS2
E4 SUMO-protein ligase PIAL2, F4JYG0
Protein MICRORCHIDIA 1, Q84WV6
PHD finger-containing protein 1, B3H578
Lysine-specific demethylase JMJ14, Q8GUI6
Protein RNA-directed DNA methylation 3, F4JW79
